# VP16 counter: VP16 counterscreen qHTS for inhibitors of ROR gamma transcriptional activity. Drosophila S2 Gal4-VP16 UAS-luciferase, luminescence, 20 h. Potency, µM (top dose mostly 53.6 µM), for inactives: top-dose activity, negative = inhibition, actives largely listed as inhibitors. 3.5% of 310,000 active;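 further: Gal4-VP16 expression switched on by copper sulfate through the metallothionein promoter; potency means the concentration at half of the fitted maximal effect; nearly all actives have a fitted effect of over 50% in size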
# TDP1 cell CPT: qHTS for Inhibitors of human tyrosyl-DNA phosphodiesterase 1 (TDP1): qHTS in cells in presence of CPT; 12% of 420,000 active; AID 686979, 2013; chicken DT40 Tdp1-/-;hTDP1 cells + 20 nM CPT, ATP luminescence, 48 h; Potency, µM (series often up to 46.2 µM), for inactives: at the highest dose activity change, negative = growth inhibition, most hits filed as inhibitors; further: potency means the concentration at half of the fitted maximal effect; nearly all actives have a fitted effect of over 55% in size
#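 Cell growth measured by CellTiter-Glo luminescence after a minimum 48 h, 37 C compound exposure with 20 nM CPT in Tdp1-knockout DT40 cells stably expressing hTDP1, seeded 400/well; qHTS titration format.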
# RORgamma inh: qHTS for inhibitors of ROR gamma transcriptional activity | 5.4% of 310,000 active | Potency, µM (top dose mostly 53.6 µM), for inactives: top-dose activity change, negative = inhibition, usual class: inhibitors | Nuclear receptor ROR-gamma (Mus musculus), P51450 | AID 2551, 2010 | Drosophila S2 Gal4-RORgamma UAS-luciferase reporter, 20 h; further: potency means the concentration at half of the fitted maximal effect; nearly all actives have a fitted effect of over 60% in size
# Target sequence (P51450 whole entry, looked up, the tested form may be a part): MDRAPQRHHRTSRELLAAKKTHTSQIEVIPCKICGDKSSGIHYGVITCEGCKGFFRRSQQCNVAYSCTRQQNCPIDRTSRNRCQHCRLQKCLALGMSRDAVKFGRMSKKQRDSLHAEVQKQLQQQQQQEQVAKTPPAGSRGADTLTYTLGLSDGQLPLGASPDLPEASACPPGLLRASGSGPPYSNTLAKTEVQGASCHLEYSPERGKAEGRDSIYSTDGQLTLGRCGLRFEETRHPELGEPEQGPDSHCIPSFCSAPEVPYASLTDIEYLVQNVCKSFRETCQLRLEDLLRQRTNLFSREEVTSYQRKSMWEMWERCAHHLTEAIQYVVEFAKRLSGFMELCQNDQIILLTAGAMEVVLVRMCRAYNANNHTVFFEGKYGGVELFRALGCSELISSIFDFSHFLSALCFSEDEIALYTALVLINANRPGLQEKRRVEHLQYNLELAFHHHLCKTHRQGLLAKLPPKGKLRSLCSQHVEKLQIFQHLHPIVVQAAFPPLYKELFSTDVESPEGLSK
#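 Using a luciferase readout, inhibitors were identified by reduced reporter activity in Drosophila cells coexpressing a copper-inducible Gal4–ROR gamma fusion and UAS-driven Photinus luciferase, incubated 20 hr after 700 uM copper sulfate.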
# DT40 TDP1 no CPT: qHTS for Inhibitors of human tyrosyl-DNA phosphodiesterase 1 (TDP1): qHTS in cells in absence of CPT; DT40 Tdp1-/- hTDP1 cells, no CPT, ATP luminescence, 48 h; 15% of 420,000 active; Potency, µM (top dose mostly 46.2 µM), without a hit: at the highest dose activity change, negative = growth inhibition, usual class: inhibitors; further: potency means the concentration at half of the fitted maximal effect; nearly all actives have a fitted effect of over 55% in size
#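 Chicken DT40 Tdp1-/- cells complemented with human TDP1, screened without camptothecin (DMSO vehicle only), 400 cells/well. Compounds pin-transferred, cells incubated at 37 °C for at least 48 hr. Growth read as ATP-dependent luminescence (CellTiter-Glo, 30 min at RT).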
# LDHA block: qHTS assay for inhibitors of human lactate dehydrogenase; L-lactate dehydrogenase A chain (Homo sapiens), P00338; purified LDHA, NADH/diaphorase-resazurin fluorescence; active compounds read low; activity change, % (values are at about 110 or 230 µM); 0.15% of 480,000 active; in the data active means activity change below about -30%; inconclusive means mostly about -25% to -30%;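 further: plate controls were DMSO wells for no effect and wells without enzyme for full effect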
#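 Remaining NADH was detected by diaphorase (0.133 mg/mL) converting 37 µM resazurin to fluorescent resorufin, read at 0 and 20 minutes. The preceding 5-minute room-temperature reaction used 2 nM LDHA, 0.2 mM sodium pyruvate and 0.06 mM NADH at pH 7.4.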
# IL-1B inflam inh: qHTS for Inhibitors of Inflammasome Signaling: IL-1-beta AlphaLISA Primary Screen | activity change, % at 57.5 µM | THP-1 LPS/ATP IL-1B secretion, AlphaLISA, 16 h; active compounds read low | 4.7% of 360,000 active | AID 743279, 2014; in the data active means activity change below about -50%; inconclusive means mostly about -30% to -49%
#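 Secreted IL-1B measured by AlphaLISA bead assay after 16 h compound exposure of THP-1 cells; compounds (final up to 57.5 uM) added 1 h before LPS (250 ng/mL) and ATP (1.25 mM) stimulation; lower signal means less secretion.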
# An asterisk follows results filed as active; ? = inconclusive; . = no result shown. The list is not random: actives were taken first. Their share in the collection is about 18%. Unless noted, the call rests on the fitted dose curve; in most records, active means well fitted curve in the direction sought with a large enough effect; inconclusive means small, poorly fitted or top-dose-only effect, or another doubt; inactive means no such curve, though single readings can be large; an effect the other way counts as inactive or inconclusive. Unless noted, on the % scale 0 is the no-effect control and ±100 the full control effect.
SMILES,VP16 counter,TDP1 cell CPT,RORgamma inh,DT40 TDP1 no CPT,LDHA block,IL-1B inflam inh
CN(C)CCCN(C(=O)c1ccc(S(=O)(=O)N2CCCCCC2)cc1)c1nc2c(F)cccc2s1,-9%,?,-26%,-26%,-5,-6
CC(=O)Nc1cc(-c2ccccc2F)cn2c(-c3ccccc3)cnc12,.,16µM*,.,?,4,-25
Cc1ccc(-n2c(=O)c3c(C)c(C)sc3n(CC(=O)c3ccc(Cl)cc3)c2=O)cc1C,.,-14%,.,-5%,-2,.
O=C(Cn1nc(-c2ccccc2)c2ccccc2c1=O)N1CCC(Cc2ccccc2)CC1,.,.,.,.,7,.
COc1cc(C(=O)NCC(c2cccnc2)N2CCc3ccccc32)cc(OC)c1OC (configuration not stated),.,?,.,21µM*,-2,.
Cc1ccc(CCCC(=O)NCc2ccc(CN3CCCC3)cc2)cc1,.,.,.,.,0,.
O=[N+]([O-])c1cc(Cl)c2cccnc2c1O,4µM*,?,2.8µM*,18µM*,15,126
COc1ccccc1CNC(=O)C1(C)CCN1C(=O)C1(c2ccccc2)CC1 (configuration not stated),.,16µM*,.,26µM*,1,-26
Cc1c(OCC(=O)C(C)(C)C)ccc2c3c(c(=O)oc12)CCC3,.,.,.,.,3,.
CN(CC(=O)Nc1cccc(F)c1)C(=O)c1cc(-c2cccs2)nn1-c1ccccc1,.,?,.,16µM*,2,-6
Cc1c(N2C(=O)/C(=C/C3CC=CCC3)SC2=S)c(=O)n(-c2ccccc2)n1C (configuration not stated),-12%,18µM*,-38%,?,7,-59*
CCn1c(=O)cc(OCC(=O)NCc2ccc(F)cc2Cl)c2ccccc21,.,?,.,23µM*,-2,.
OCC1(CCOc2ccccc2)CCN(Cc2ccc3c(c2)OCCO3)CC1,-5%,5%,4%,-8%,-5,0
CN1NC(c2ccccc2)NN(C)C1=O,.,18µM*,.,-29%,15,-13
COc1cc(/C=C/C(=O)OCC(=O)NC(=O)NC(C)C)ccc1OCC#N,7%,9%,25%,?,-2,8
CN1CCN(CCCNC(=O)C2CC(=O)N(C3CCCCC3)C2)CC1 (configuration not stated),0%,6%,6%,7%,-1,17
COc1cccc(C(C)(O)c2nc(-c3ccccc3)cs2)c1 (configuration not stated),.,16µM*,.,18µM*,1,5
CC(C)Oc1cccc(C(=O)C2CCCN(C(=O)c3ccsc3)C2)c1 (configuration not stated),1%,1%,?,-1%,-9,4
N=c1n(CCN2CCCCC2)c2ccccc2n1CC(O)c1ccc(Cl)c(Cl)c1 (configuration not stated),?,3.7µM*,-74%,8.2µM*,-4,-68*
O=C(CCCN1C(=O)/C(=C/c2ccccc2)SC1=S)N1CCOCC1,?,?,-38%,?,1,-96*
COc1ccc(C2NC(=O)NC(C)=C2C(=O)OC2CCCC(C)C2)cc1 (configuration not stated),5%,?,?,?,-3,?
COC(=O)C1=CN(c2ccc(C(C)(C)C)cc2)C(N)=C(C#N)C1c1ccccc1F (configuration not stated),.,?,.,21µM*,-9,20
C#CCOCCOCCOCCNc1nc(N2CCN(C(=O)[C@H]([C@@H](C)CC)n3cc([C@@H](N)CC(C)C)nn3)CC2)nc(N2CCN(C(=O)[C@H](Cc3cc4ccccc4[nH]3)n3cc([C@@H](N)Cc4ccc(O)cc4)nn3)CC2)n1,0%,?,-6%,?,0,-57*
Cc1ccc(Cc2cnc(NC(=O)/C(C#N)=C/c3ccc(-c4ccc([N+](=O)[O-])cc4)o3)s2)cc1,0%,-5%,2.2µM*,?,-7,13
CCN1/C(=N\N)c2cccc3cccc1c23,-7%,?,-4%,21µM*,8,4
CCN(CC)S(=O)(=O)c1ccc(N=Nc2cc(C)cc(Br)c2O)cc1,.,-22%,.,?,5,-6
